Records with an inconclusive call do not appear. Active and inactive are the calls of the source. Calls come from the whole dose curve; as a rule, active = well fitted inhibition curve with a large enough effect; inconclusive = small, poorly fitted or top-dose-only effect; inactive = flat fitted curve, though single readings scatter. Numbered stars: 1 amine (or outer) side, 2 acyl side, 3 side chain; on linkers, the order of the positions; unused ones are H or OH. Peptide text beside a SMILES is read from it. CO = O=C([*:1])[*:2]

Chain of Papain (Carica papaya) (P00784 whole entry, looked up): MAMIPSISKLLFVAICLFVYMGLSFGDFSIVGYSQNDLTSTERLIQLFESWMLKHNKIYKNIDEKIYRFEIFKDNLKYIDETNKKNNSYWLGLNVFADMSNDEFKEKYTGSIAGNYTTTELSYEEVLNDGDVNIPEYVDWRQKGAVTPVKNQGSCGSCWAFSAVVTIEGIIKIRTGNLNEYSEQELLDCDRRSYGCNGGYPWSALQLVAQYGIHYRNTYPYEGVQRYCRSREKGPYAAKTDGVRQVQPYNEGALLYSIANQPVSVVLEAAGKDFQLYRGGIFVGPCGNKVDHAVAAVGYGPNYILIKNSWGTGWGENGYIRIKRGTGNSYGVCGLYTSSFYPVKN

The test concerns the target Papain (Carica papaya) (UniProt P00784). The experiment in a line: Confirmatory qHTS assay for inhibitors of the protease papain. As to conditions: papain Z-FR-AMC cleavage, fluorescence; series mostly up to 49.8 µM. The text has this: Principal Investigator: Sam Michael National Center for Advancing Translational Sciences, National Institutes of Health, Rockville, MD Current high-throughput screening (HTS) assay validation is often a manual process, though this can be enhanced by design-of-experiment approaches. An artificial intelligence-driven (AI/ML) assay optimization was developed as part of the NCATS A Specialized Platform for Innovative Research Exploration (ASPIRE) Initiative to accelerate preclinical drug discovery. We describe the development of an autonomous Cloud-based computational driven assay optimization system using the Kebotix adaptive optimization algorithm. The Kebotix Bayesian optimization algorithm identify and test the global optimum of the full 294 design-of-experiment (DOE) with a high optimization probability > 95%, and achieved a five-fold reduction in costs for reagents and lab supplies and HTE run-time. The proposed algorithm found suitable conditions for optimal assay performance. A cell-free assay for papain protease activity was chosen for proof-of-concept. This assay was ideal because its low cost and suitable for large amount of experiments, and previous NCATS experience would allow for historical comparisons. […] Described herein is the results of the papain qHTS assay.
PROTOCOL TABLE SEQUENCE No. (e.g., 1, 2, 3, etc.); PARAMETER (e.g., Cells, Incubation, Reagent, etc.); VALUE and DESCRIPTION. 1; Reagent; 3 uL; 4/3x Enzyme solution (working concentration of 5 nM) or 3 uL buffer 2; Compounds; 17 nL; library compounds and controls (working concentration of 169 nM - […]) 3; Time; 15 min; room temperature incubation 4; Reagent; 1 uL; 4x 2 uM Z-FR-AMC substrate 5; Centrifugation; 1000 rpm; 15 sec centrigure 6; Detection; Fluorescence Read 1; ViewLux plate reader 7; Time; 10 min; room temperature incubation 8; Detection; Fluorescence Read 2; ViewLux plate reader NOTES (numbers refer to Sequence numbers above; values are from representative experiments) 1; Dispense 3 uL of [4/3x] 5 nM Papain-buffer solution in medium-binding black solid-bottom Greiner plates (789176-F); columns 1-2 and […]. Dispense 3 uL of assay buffer (100 mM Na-acetate pH 5.5, 5 mM DL-Cysteine, 0.01% Tween20) to columns 3 and 4. 2; Compounds are single pin-transferred (17 nL) for a final concentration range of 0.664 nM - 39.2 uM. 3; Room temperature incubation. 4; Dispense 1 uL of [4x] 2 uM Z-FR-AMC substrate solution into the assay plate, columns 1 - 48. 5; Centrifuge the assay plate to remove bubbles. 6; Initial fluorescence signal (Read 1) is obtained using the ViewLux plate reader (PerkinElmer) equipped with a 340(30) nm excitation filter; 450(20) nm emission filter; 2 sec exposure time at energy set to 2000. 7; Room temperature incubation in the dark. 8; Final fluorescence signal (Read 2) is obtained using the ViewLux plate reader (PerkinElmer) equipped with a 340(30) nm excitation filter; 450(20) nm emission filter; 2 sec exposure time at energy set to 2000.
For orientation: Quantitative high-throughput screening tests each substance at several concentrations.
For the molecule `N#Cc1nc(Nc2ccccc2)nc(NC2CCCC2)n1`, the Potency was 81.4 nM (active). The same measure for `COc1cccc(Nc2nc(C#N)nc(NC3CCCC3)n2)c1`: 57.6 nM (active).

Turning to `N#Cc1nc(Nc2cccc(F)c2)nc(NC2CCCC2)n1`, the Potency was 115 nM (active).

For the molecule `Cc1cccc(Nc2nc(C#N)nc(NC3CCCC3)n2)c1`, the Potency is 64.7 nM (active). With `O=c1oc(Cl)c(Cl)c2ccccc12` the entry was “inactive”. With `CC(=O)N[C@@H](CC(C)C)C(=O)N[C@@H](CC(C)C)C(=O)N[C@H](C=O)CCCN=C(N)N` the figure was 10.2 nM (active). The same measure for `N#Cc1nc(Nc2cc(F)cc(F)c2)nc(NC2CCCC2)n1`: 162 nM (active). In the case of `CC(C)C[C@H](NC(=O)[C@@H](NC(=O)N[C@@H](Cc1ccccc1)C(=O)O)[C@H]1CCN=C(N)N1)C(=O)N[C@H](C=O)Cc1ccccc1`, the Potency is 10.2 nM (active).

Turning to `N#Cc1nc(Nc2ccc(F)cc2)nc(NC2CCCC2)n1`, the Potency was 102 nM (active). With `N#Cc1nc(Nc2cccc(Cl)c2)nc(NC2CCCC2)n1` the figure was 289 nM (active); with `CCOc1nc(C#N)nc(N2CCCCC2)n1`, 182 nM (active); with `CC(C)C(NC(=O)C(CCCN=C(N)N)NC(=O)NC(Cc1ccccc1)C(=O)O)C(=O)NC(C=O)CCCN=C(N)N` (stereo not drawn) ({Phe-CO}-Arg-Val-Arg-aldehyde; configuration not given here), 12.9 nM (active).

On to `COc1ccc(Nc2nc(C#N)nc(NC3CCCC3)n2)cc1`, for which the Potency was 102 nM (active).

For the origin of these results see PubChem BioAssay AID1645872 (National Center for Advancing Translational Sciences (NCATS), 2021).
